The list is not random: actives were taken first. Their share in the collection is about 3.8%.
ERa coact pot: enhancers of ERα–SRC-1 coactivator binding, primary screen, biochemical, TR-FRET, ERα LBD, low estradiol | Estrogen receptor (Homo sapiens), P03372 | TR-FRET ERalpha-LBD/SRC-Cy5 coactivator binding, 2 h; 100 = basal binding, no effect | coactivator binding (% of control), % at 25.6 µM | 86,000 tested, 1.3% active | AID 639, 2007; in the data active = activity above about 200%;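 also: binding measured in presence of low estradiol as agonist stimulus; 0% = peptide alone without receptor and 100% = receptor with peptide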
Target sequence (P03372 whole entry, looked up, the tested form may be a part): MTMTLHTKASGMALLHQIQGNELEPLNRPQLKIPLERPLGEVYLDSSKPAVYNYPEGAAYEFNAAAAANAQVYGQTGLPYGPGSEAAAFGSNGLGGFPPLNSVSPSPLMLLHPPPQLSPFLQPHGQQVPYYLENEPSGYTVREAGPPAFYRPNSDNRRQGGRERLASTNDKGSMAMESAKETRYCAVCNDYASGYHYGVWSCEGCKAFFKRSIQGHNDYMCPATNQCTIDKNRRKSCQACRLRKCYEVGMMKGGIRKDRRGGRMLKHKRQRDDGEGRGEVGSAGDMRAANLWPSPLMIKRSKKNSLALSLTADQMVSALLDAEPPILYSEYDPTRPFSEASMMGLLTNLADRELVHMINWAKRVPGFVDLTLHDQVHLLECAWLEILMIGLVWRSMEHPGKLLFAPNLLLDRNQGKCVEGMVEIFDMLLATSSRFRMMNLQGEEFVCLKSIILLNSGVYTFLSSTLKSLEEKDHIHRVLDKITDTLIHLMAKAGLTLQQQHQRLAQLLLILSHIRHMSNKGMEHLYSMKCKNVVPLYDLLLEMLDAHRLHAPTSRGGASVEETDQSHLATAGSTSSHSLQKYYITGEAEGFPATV
ERa SRC1 inh: ERα–SRC-1 coactivator interaction inhibitors, primary screen, biochemical, TR-FRET, ERα LBD, estradiol-bound | TR-FRET ER-alpha LBD / SRC-1 peptide | 86,000 tested, 1.7% active | inhibition, % at 25.6 µM | Estrogen receptor (Homo sapiens), P03372; in the data active = inhibition above about 50%;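 also: 0% = receptor plus peptide control and 100% = peptide only without receptor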
ERb SRC1 inh: inhibitors of ERβ-SRC1 coactivator interaction, primary screen, biochemical, TR-FRET, ERβ LBD, SRC-1 peptide; Estrogen receptor beta (Homo sapiens), Q92731; TR-FRET ER-beta LBD / SRC1-Cy5 peptide binding; receptor agonist-loaded with 1 µM estradiol; AID 633, 2007; inhibition, % at 25.6 µM; 86,000 tested, 1.3% active;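 active = compounds whose percent inhibition of the receptor-coactivator binding signal exceeds about 50% in the single-dose screen, limit read from the data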;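 also: 0% = receptor plus peptide wells without compound and 100% = peptide-only wells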
MT1-MMP txn act: MT1-MMP promoter reporter activation – cell-based, luciferase luminescence, primary screen; HT1080 MT1-MMP promoter luciferase reporter, overnight; active compounds read high; activation factor at 10 µM; 86,000 tested, 0.16% active;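 active = activation factor of at least 2 for MT1-MMP transcription at 10 µM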
DAT uptake mod: changed hDAT dopamine uptake under cocaine IC80, either direction, primary screen, cocaine antagonist project, cell-based, LLC-PK1 hDAT, [14C]-dopamine uptake, MLSMR; 110,000 tested, 1.3% active; LLC-PK1 hDAT cells, [14C]-dopamine uptake with cocaine IC80; actives deviate in either direction; B-score at 10 µM; Sodium-dependent dopamine transporter (Homo sapiens), Q01959;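 active = Z score or B-score, a plate-position-corrected score, falls beyond the plate's 99.7% confidence bounds, in either direction; inactive = both scores lie inside the 99.7% bounds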;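 also: scored against the spread of the other compound wells on the same plate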
* marks the source's active call; other numbers are inactive results; · = not tested or not shown; [ ] = remark or other dose.

SMILES	ERa coact pot	ERa SRC1 inh	ERb SRC1 inh	MT1-MMP txn act	DAT uptake mod
CCn1c(SCC(=O)c2ccc(O)c(O)c2)nnc1-c1ccc(C)cc1	·	·	·	·	-0.86
N#Cc1cc2c(nc1SCc1cccnc1)CCC2	99	8	2	0.9	-0.14
S=c1[nH]nc(-c2cccnc2)o1	118	-13	-2	1	1.8
CC(=O)c1ccc(Nc2ncnc3c2oc2ccccc23)cc1	346*[fluorescence artefact?]	45	46	1.3	1
COC(=O)CNC(=O)CSc1nc(N)cc(=O)[nH]1	·	·	·	·	-0.069
CCCNC(=O)c1cnc(Sc2ncc(C(F)(F)F)cc2Cl)n1C	93	15	0	1.1	-0.35
O=C1c2ccccc2C(=O)N1CCCN1CCN(CCCN2C(=O)c3ccccc3C2=O)CC1	108	5	25	1.3	·
CCOC(=O)c1c(NC(=O)CSc2nncn2C)sc(C)c1C	111	-5	-7	·	·
Cc1cc(C(=O)N2CCC(C(F)(F)F)n3nccc32)on1 (stereo not drawn)	92	-1	-2	0.9	-2.9*
O=S1(=O)N=C(Nc2ccc(N3CCOCC3)cc2)c2ccccc21	80	-25	51*[fluorescence artefact?]	·	0.14
Nc1nnc(SCc2cccnc2)s1	103	-1	-2	1	-0.062
O=C(Nc1ccc(-c2nc3ncccc3o2)cc1)c1ccco1	83	34	36	1.1	-0.37
CCOc1cccc(C(=O)Nc2cccc(-c3nnc(-c4ccccc4)o3)c2)c1	108	45	31	1.1	0.57
COc1ccccc1NC(=O)N(Cc1ccccc1)C1=NCC(C)S1 (stereo not drawn)	102	-1	23	1.1	-3.7*
C=CCc1c(OC)ccc2ccc(=O)oc12	·	·	·	·	-0.63
Cc1cc(-c2cc(C(=O)NCc3ccccc3)on2)nc(S(C)(=O)=O)n1	·	·	·	·	-0.45
COCCCNC(=O)c1c(NC(=O)c2cccs2)sc2c1CCCC2	331*[fluorescence artefact?]	5	12	1.1	0.088
COc1ccc2c(c1)c(=O)oc1cc(OCC(=O)N3CCC(C)CC3)ccc12	133	59*	60*	1.2	-0.26
O=C(Cc1cccs1)Nc1ccc(S(=O)(=O)N2CCCCC2)cc1	18	96*[fluorescence artefact?]	84*	1.2	-0.084
CCOc1ccc(N(C(C)=O)c2nc(C)cc(C)c2C#N)cc1	121	-6	1	1.1	0.13
CC(=O)n1nc(-c2ccccc2)nc1NCc1ccc(F)cc1	113	-3	-8	1.2	-1.7
COc1cccc(C(=O)c2c[nH]c(C(=O)NCc3cccs3)c2)c1	·	·	·	·	2.3
O=C(Oc1ccc(-c2cnc3ccccc3n2)cc1)c1ccc(Br)o1	489*	35	23	1.1	0.6
Cc1ccc2nc(Nc3nc(=O)c4ccccc4n3C)nc(C)c2c1	71	60*	43	1.3	·
Cc1nc2sccc2c(=O)n1-c1cccc(Cl)c1	·	·	·	·	-1.2
SMILES	ERa coact pot	ERa SRC1 inh	ERb SRC1 inh	MT1-MMP txn act	DAT uptake mod
COc1ccc(C)cc1NS(=O)(=O)c1ccc(NS(=O)(=O)c2ccc(NC(C)=O)cc2)cc1	111	21	43	1.1	3.9*
O=C(CCCn1c(=S)[nH]c2cc3c(cc2c1=O)OCO3)N1CCN(c2ccc(Cl)cc2)CC1	73	66*	27	1	0.49
Cc1c(C)n(C(=O)CSc2nc3ccccc3[nH]2)c2ccccc12	17	55*[fluorescence artefact?]	21	1.4	0.96
C[C@@H](C(=O)NCc1nc2ccccc2[nH]1)[C@@H]1C[C@@]1(C)[C@@H](NC(=O)OCc1ccccc1)c1ccccc1	·	·	·	1.2	·
C/C(N)=C(/C#N)C(=O)CSc1nnc(Nc2c(C)cccc2C)s1	16	87*[fluorescence artefact?]	93*[fluorescence artefact?]	1	0.77
COc1cc(S(=O)(=O)Nc2ccccc2C)ccc1Cl	86	-2	-7	1.1	-0.44
Cc1cccc(NC(=O)CSc2nnc(CSc3nc(C)cc(C)n3)n2Cc2ccco2)c1	107	-6	-4	1.2	2.8*
COC(=O)C1(CC2CC(c3ccccc3)=NO2)CCN(C(=O)OC(C)(C)C)CC1 (stereo not drawn)	·	·	·	·	0.77
Cc1nc2ccc(NC(=O)Cc3cccs3)cc2s1	60	62*[fluorescence artefact?]	44	1.4	0.81
CC(C)CN(C(=O)COC(=O)c1cc2c(s1)CCC2)C1CCS(=O)(=O)C1 (stereo not drawn)	23	80*	75*	1.1	1.3
Cn1c(SCC(=O)Nc2cccc(F)c2)nnc1-c1cc2ccccc2o1	688*[fluorescence artefact?]	-32	0	1.3	-0.86
O=C(NCc1ccccc1)c1onc(CSc2ccccc2)c1C(=O)NCC1CC1	·	·	·	·	0.6
O=Cc1cn(-c2ccccc2)nc1-c1ccc2c(c1)OCCO2	103	15	4	2*	0.33
CCCc1[nH]n(-c2nc3ccccc3s2)c(=O)c1C=NCCN1CCOCC1	125	-1	-2	1.1	0.015
COc1ccc(/C(O)=C2\C(=O)C(=O)N(Cc3ccco3)C2c2cc(OC)ccc2OC)cc1 (stereo not drawn)	105	4	-5	1.1	0.95
COc1ccc(-n2nnnc2SCc2nc3ccccc3s2)cc1	95	0	-10	1.6	4.1*
CCCCn1c(=O)[nH]c(=O)c2c1nc(-c1ccc(-c3ccccc3Br)o1)n2CCOC	64	16	-3	1.1	0.47
COc1ccc(-c2nnc3sc(-c4ccc(Br)o4)nn23)cc1OC	139	62*	29	1.1	·
CCN1C(=O)CC(N2CCN(c3ccc(C(=O)c4ccccc4)cc3)CC2)C1=O (stereo not drawn)	100	8	1	1.7	1
O=C(CSc1nc2ccccc2c2nc3ccccc3n12)NCc1ccco1	92	74*[fluorescence artefact?]	48	1	1.5
CCOC(=O)c1sc(C)c(C(=O)NC2CCCCC2)c1N	111	-14	-12	1.3	-2.7*
CC(=O)Nc1ccc(-c2nnc(SCC(=O)Nc3ccc4c(c3)oc3ccccc34)n2C)cc1	103	43	25	1.7	0.024
Cc1nnc(NC(=O)c2c(-c3ccccc3)noc2C)s1	106	-5	-1	1.1	-0.61
CCOC(=O)C1=C(C)N(CCCC(=O)O)C(=O)NC1c1ccccc1OS(=O)(=O)c1ccc2ccccc2c1 (stereo not drawn)	·	·	·	1.2	·

Bioassay records (PubChem)
